CHT allo act: human CHT allosteric activation. Q9GZV3. CHT-expressing cells, membrane potential dye, choline EC20; stronger effect = higher value; LV-AA mutant CHT in HEK293 cells. B-score at 10 µM. 310,000 compounds, 0.49% hits. AID 488977;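 active = initial fluorescence not abnormally high and integrated response B-score, plate-corrected, over 3 SD above library mean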
Target sequence (Q9GZV3 whole entry, looked up): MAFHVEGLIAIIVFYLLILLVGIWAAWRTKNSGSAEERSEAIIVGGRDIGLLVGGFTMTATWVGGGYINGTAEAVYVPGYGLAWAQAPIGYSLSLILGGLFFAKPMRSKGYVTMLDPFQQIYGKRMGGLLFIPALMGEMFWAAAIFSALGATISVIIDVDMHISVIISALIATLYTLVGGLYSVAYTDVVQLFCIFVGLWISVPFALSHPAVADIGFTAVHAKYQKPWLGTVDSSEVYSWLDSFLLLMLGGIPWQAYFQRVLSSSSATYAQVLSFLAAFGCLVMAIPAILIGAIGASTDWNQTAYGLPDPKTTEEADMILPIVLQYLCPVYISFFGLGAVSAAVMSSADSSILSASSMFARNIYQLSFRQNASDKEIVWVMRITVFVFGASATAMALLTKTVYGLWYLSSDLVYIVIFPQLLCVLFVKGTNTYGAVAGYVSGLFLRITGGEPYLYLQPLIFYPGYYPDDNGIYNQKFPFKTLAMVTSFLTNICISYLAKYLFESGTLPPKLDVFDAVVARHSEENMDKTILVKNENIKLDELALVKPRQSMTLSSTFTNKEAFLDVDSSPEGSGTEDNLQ
CHT block: human CHT choline transport inhibition | B-score at 10 µM | 310,000 compounds, 0.86% hits | CHT-expressing cells, membrane potential dye, choline response; stronger effect = lower value;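 active = B-score over 3 SD under the library average, and starting fluorescence ratio not unusually high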;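 note: choline stimulus applied at its EC90 after an EC20 pre-addition; B-score computed on integrated fluorescence ratio after choline addition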
EP2 mod: modulators of human EP2 prostaglandin E2 receptor; P43116; EP2-expressing cells, cAMP HTRF FRET, PGE2 co-stimulation; induction, % at 25 µM; 260,000 compounds, 0.83% hits;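 active = compounds whose cAMP rise, as percent of the full-agonist control response, exceeds 60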;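 note: rat C6 glioma line stably carrying human EP2 under a CMV promoter; the protocol text gives 20 µM as final concentration; 100% = response of wells given 1 µM PGE2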
PGE2 EP2 inh: blocks the human prostaglandin E2 receptor EP2 | 260,000 compounds, 0.52% hits | AID 1422 | C6 glioma cells expressing human EP2, cAMP TR-FRET; cells stimulated with saturating PGE2 | P43116 | inhibition, % at 25 µM;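 active = percent inhibition above 40 after rounding to a whole number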;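 note: rat C6 glioma host cells with rolipram phosphodiesterase inhibitor present; the protocol text gives 20 µM as final concentration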
CHT act confirm: human CHT activation, confirmatory screen. shares compounds with CHT allo act. CHT-expressing cells, membrane potential dye fluorescence (FDSS); % of choline EC20–EC90 response window; HEK293 expressing CHT LV-AA mutant; choline added at its EC20. activation, % at 10 µM. 2,500 compounds, 91% hits. AID 504833;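 active = primary screen active, with duplicate mean activation above negative control mean plus 3 SD, cut at about 11% in these data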
HEK293 MP dye: CHT activator counter-screen hit in parental HEK293 cells | shares compounds with CHT allo act | membrane potential dye fluorescence (FDSS); measured after EC20 choline addition | ratio readout change at 10 µM, hits read low | 2,500 compounds, 62% hits | AID 623908;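 active = duplicate-averaged ratio beyond 3 SD from buffer wells, up or down, though filed actives are nearly all decreases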
The depositor's hits bear a star; i = inactive; nt = not tested or not shown. Hits are enriched below; roughly 2% of the tested compounds scored in any of these assays.

SMILES | CHT allo act | CHT block | EP2 mod | PGE2 EP2 inh | CHT act confirm | HEK293 MP dye
COc1ccc(OC)c(NC(=O)CSc2nnc3c4c(C)c(C)sc4ncn23)c1 | nt | nt | -1.8 | 11.1 | nt | nt
CC(=O)N=c1c(C#N)cc2c(=O)n3cccc(C)c3nc2n1Cc1ccco1 | i | i | 1.3 | 12.2 | 47.3* | -36.1*
CCOC(=O)c1c(C)n(C)c2ccc(OCCN(C)C)cc12 | i | i | 16.0 | nt | nt | nt
Cc1ccc(NC(=S)N(Cc2cccnc2)Cc2cc3cccc(C)c3[nH]c2=O)cc1 | nt | nt | -25.8 | 18.3 | nt | nt
CCCCN(CC)CCNC(=O)CN(C)S(=O)(=O)c1ccc2c(c1)c(=O)n(C)c(=O)n2C | i | i | -4.3 | 8.4 | 32.2* | -34.3*
Cc1cn2nc(N)c3ccccc3c2n1 | i | i | 35.7 | 18.3 | 62.1* | -56.9*
CCN1CCN(c2ccc(NC(=O)c3ccco3)cc2)CC1 | i | i | nt | nt | nt | nt
O=c1[nH]c2ccc(S(=O)(=O)NCC(c3ccc(F)cc3)N3CCCC3)cc2[nH]1 (stereo unspecified) | nt | nt | -38.8 | 3.8 | nt | nt
C[C@@H](Cn1nnc2ccccc21)NC(=O)c1nccc2ccccc12 | nt | nt | -28.0 | 7.0 | nt | nt
COc1ccc2c(c1)NC1(CCN(C(=O)Cn3cnc4ccccc43)CC1)c1cccn1-2 | nt | nt | -247.2 | 5.8 | nt | nt
Cc1cc(C)c2ccc(N)nc2c1O | i | i | -40.9 | 9.5 | 41.8* | -53*
Cc1ccc2cc(NC(=O)Cc3ccccc3)ccc2n1 | i | i | -23.5 | 7.0 | nt | nt
Cc1ccc(Cn2c(/C=C/c3ccco3)nc3ccccc32)cc1 | i | i | 54.7 | 32.5 | nt | nt
CC(OC(=O)c1cc2sccc2n1C)C(=O)NCc1cccs1 (stereo unspecified) | i | i | -34.4 | nt | nt | nt
Cc1nnc2c(N3CCN(CCO)CC3)nc3ccccc3n12 | i | i | nt | nt | 52.1* | -50*
CCCn1c(SCc2ccc(C(=O)OC)o2)nc2ccccc2c1=O | 6.71* | i | nt | nt | 48.2* | i
CSc1ccc(-c2sc(Nc3cccc4ccccc34)n[n+]2-c2ccccc2)cc1 | i | i | nt | nt | nt | nt
COc1cc(N)c(C(O)c2nccc3cc(OC)c(OC)cc23)cc1OC (stereo unspecified) | i | i | nt | nt | 69.6* | -51.3*
CCOC(=O)N1CCC(n2c(SCC(=O)NCCc3ccc(S(N)(=O)=O)cc3)nc3ccccc3c2=O)CC1 | 14.8* | i | 13.3 | 1.7 | 35.0* | -21.1*
Brc1ccc2c(c1)OCCOCCOc1cc(Br)ccc1OCCOCCOCCO2 | 14.1* | i | 10.1 | 8.8 | 57.0* | i
CCOC(=O)c1c[nH]c2c(Cl)c(Cl)ccc2c1=O | i | i | 13.5 | 6.5 | 38.9* | -36.9*
COCCNc1nnc(SCC(=O)NC(=O)c2ccccc2)s1 | i | i | nt | nt | nt | nt
O=C(NC1CCSc2ccccc21)c1cc([N+](=O)[O-])ccc1N1CCOCC1 (stereo unspecified) | 6.38* | i | nt | nt | 6.0 | i
CC1CCN(CCCNc2cc(NCCO)c([N+](=O)[O-])c3nonc23)CC1 | i | i | nt | nt | 31.4* | -62*
CSc1nnc(-c2ccccc2)c(-c2ccccc2)n1 | i | i | 21.4 | 7.9 | nt | nt
Cc1oc(-c2ccc(Cl)cc2)nc1CN1CCC(C(=O)NCCCN2CCCC(C)C2)CC1 (stereo unspecified) | i | i | nt | nt | 54.8* | -28*
COc1cccc(C2c3[nH]c4ccccc4c3CCN2Cc2cccn2-c2ncccn2)c1 (stereo unspecified) | i | i | -5.1 | 4.6 | nt | nt
O=[N+]([O-])c1ccc(N2CCN(c3ccccc3F)CC2)c(S(=O)(=O)N2CCOCC2)c1 | 6.25* | i | -6.0 | 7.3 | 34.3* | i
CCc1cc2cc(C)c(C)cc2nc1SCC(=O)N1CCCC1 | nt | nt | 56.4 | 13.1 | nt | nt
CC1(C)CC(N2CCCC2)=CC(=[N+]2CCCCCC2)C1 | 8.65* | i | -30.5 | 10.2 | 54.0* | i
